# Laboratory results from PubChem BioAssay AID485270 (The Scripps Research Institute Molecular Screening Center, 2010).
# Hit rate of the full screen: of about 330,000 compounds, about 5,800 (1.8%) were called active. The sample holds actives, similar compounds and a random draw of the others, so the mix is not that of the screen. Unmarked numbers belong to inactive results. Rule as the data show it: active = inhibition mostly above about 38% (no sharp cut-off); inactive = mostly below about 40%.
# Target: Orexin/Hypocretin receptor type 1 (Homo sapiens) (UniProt O43613)
# Sequence (O43613 whole entry, looked up): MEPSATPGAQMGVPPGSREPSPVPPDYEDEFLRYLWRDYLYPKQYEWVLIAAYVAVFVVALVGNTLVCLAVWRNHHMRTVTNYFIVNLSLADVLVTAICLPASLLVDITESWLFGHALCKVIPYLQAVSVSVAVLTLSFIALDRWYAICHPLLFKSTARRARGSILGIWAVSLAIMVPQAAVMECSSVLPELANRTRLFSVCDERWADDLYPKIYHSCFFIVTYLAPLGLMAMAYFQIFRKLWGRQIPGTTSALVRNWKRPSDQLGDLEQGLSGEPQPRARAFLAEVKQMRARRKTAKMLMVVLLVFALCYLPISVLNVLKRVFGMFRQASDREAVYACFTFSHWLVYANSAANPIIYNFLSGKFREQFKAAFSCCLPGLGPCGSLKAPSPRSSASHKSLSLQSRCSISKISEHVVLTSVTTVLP
# Experiment: antagonists of human orexin 1 receptor (OX1R) (AID 485270);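 also: 0% = agonist challenge alone and 100% = reference antagonist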
# Conditions: OX1R-expressing cells, FRET antagonist read-out; at 6.6 µM; stronger effect = higher value
row,Compound,inhibition
1,Cc1ccc(NC(=O)CN(C)C(=O)c2ccc(Cl)c(S(=O)(=O)NCc3ccco3)c2)cc1,4.72%
2,COC(=O)c1ccc(NC(=O)Nc2ccc(C)cc2)cc1,15.3%
3,O=C1N=C(N2CCCC2)S/C1=C\c1cccc(Br)c1,35.7%
4,CNC(=O)c1cccc2nc3ccccc3nc12,61.4% (active)
5,COc1ccccc1CNC(=O)COC(=O)c1cccs1,2.2%
6,NS(=O)(=O)c1cccc(NC(=O)COC(=O)c2cc([N+](=O)[O-])ccc2N2CCCC2)c1,14.8%
7,COc1cccc(NC(=O)CN(C)C(=O)c2cc(C3CC3)nn2-c2ccccc2)c1,14%
8,c1ccc2c(CSCc3nc4ccccc4[nH]3)cccc2c1,90.8% (active)
9,O=C(Nc1ccc(Br)cn1)c1ccc([N+](=O)[O-])cc1Cl,13.9%
10,O=C(C1CCC1)N1CCN(S(=O)(=O)c2ccc([N+](=O)[O-])cc2)CC1,43.9% (active)
11,O=C1[C@@H](c2ccccc2)[C@@H](c2ccccc2)N1c1cccnc1,26%
12,O=C(COC(=O)c1ccccn1)NNC(=O)c1ccc(Br)cc1,-0.24%
13,Cc1cccc(NC(=O)C2CCCN(C(=O)Nc3ccc(F)cc3)C2)c1C (stereo not drawn),21.2%
14,CCCCN(C)CCNC(=O)C1CCCN(S(=O)(=O)c2cccc3nsnc23)C1 (stereo not drawn),26.9%
15,NS(=O)(=O)c1ccc(CCNC(=O)c2ccc([N+](=O)[O-])cc2[N+](=O)[O-])cc1,138% (active)
16,O=C(Nc1cccc(Br)c1)c1ccc2snnc2c1,28.6%
17,CC(NC(=O)COC(=O)c1ccc2ccccc2n1)c1ccccc1 (stereo not drawn),15.5%
18,COc1ccc(CCNC(=O)NS(=O)(=O)c2ccc(C)cc2)cc1OC,-2.44%
19,Cc1n[nH]c(=O)c2c(NC(=O)CSc3cc(Cl)ccc3Cl)oc(C)c12,15.7%
20,Cc1cccc(NS(=O)(=O)c2cccc(C(=O)NNC(=O)c3ccccc3O)c2)c1,29.7% (active)
21,COc1ccc(CC(=O)N[C@@H]2c3cc(OC)c(OC)cc3C[C@H]2OCc2ccccc2)cc1,16%
22,O=C(COC(=O)c1n[nH]c2ccccc12)Nc1ccccc1Br,19.4%
23,Cc1ccc(S(=O)(=O)NNC(=O)Nc2cccc3ccccc23)cc1,21.8%
24,O=C(O)c1cccc(NC(=S)N/N=C/c2c[nH]c3ccccc23)c1,18.9%
25,COc1ccc(-c2noc(CCC(=O)N3CCN(c4cccc(C)c4)CC3)n2)cc1,7.06%
26,CC(C)(C)NCC(O)COc1cccc2[nH]c(=O)[nH]c12 (stereo not drawn),8.82%
27,Cc1ccc(CNC(=O)c2ccc3c(c2)S(=O)(=O)c2ccccc2C3=O)cc1,61.7%
28,CCCCOC(=O)CCCc1ccc([N+](=O)[O-])cc1[N+](=O)[O-],18.3%
